Out of some 48,000 compounds screened, about 13,000 (27%) showed an effect of 50% or more. The list shows a part of the results.
Each compound was assayed on Wolbachia pipientis (assay: Anti-Wolbachia Cell-Based Screen). Conditions: 5 µM.
Type: functional
Set-up: scale not given: in the data most compounds retested in dose-response had high values
`COc1ccc(C2CCCN2S(=O)(=O)N(C)CC(C)C)cc1` (stereo not drawn) was tested, and the “Percent Effect” value was -5.01%. For `CC(=O)N1CCCCC1c1nnc2n1CCNC2` (stereo not drawn), the “Percent Effect” value was 131%. For `CN1CC[C@]2(CN(Cc3cccs3)C[C@H]2c2ccccc2)C1=O`, the “Percent Effect” value was -2.755%. In the case of `CCCNC(=O)N1CCCC2(CCC(=O)N(CCc3c[nH]cn3)C2)C1` (stereo not drawn), the “Percent Effect” value was 12.8%. For `Cc1nc2c(c(C)c1CC(=O)Nc1ccc(Cl)cc1)c(=O)[nH]n2C`, the “Percent Effect” value was -4.982%. In the case of `CCc1ccc(C(=O)N(c2cccnc2)C(C)C)cc1S(C)(=O)=O`, the “Percent Effect” value was -4.905%. `CC(C)c1ccc(C2(C(=O)NCCS(N)(=O)=O)CCC2)cc1` was tested, and the “Percent Effect” value was -17.74%. For `Cc1nn(C)c(Cl)c1CNCc1ccc(OCC(N)=O)cc1`, the “Percent Effect” value was 6.399%. In the case of `Cn1c(C2CC2)nc2c1CCN(CC(=O)NC1CCCCNC1=O)C2` (stereo not drawn), the “Percent Effect” value was -7.835%. `CCNC(=O)CCC(=O)Nc1ccc2nn(C(C)C)cc2c1` was tested, and the “Percent Effect” value was 9.58%. With `Cc1nc(NC(=O)C(C)N2CCN(c3ncccn3)CC2)sc1C` (stereo not drawn) the “Percent Effect” value was -4.452%. With `Cc1ccc(C(CNC(=O)Cc2nc3ncccn3n2)N(C)C)cc1` (stereo not drawn) the “Percent Effect” value was -10.58%. With `CN1CCCC2(CCN(c3cc(C(F)(F)F)nc(N(C)C)n3)C2)C1=O` (stereo not drawn) the “Percent Effect” value was 7.307%. For `O=C(C1CNCCO1)N1CCCC(c2ccccc2)(c2ccccc2)C1` (stereo not drawn), the “Percent Effect” value was -4.785%. For `CCO[C@@H]1CO[C@@]2(CCCN(Cc3scnc3C)C2)C1.O=C(O)C(F)(F)F`, the “Percent Effect” value was -0.3895%. `CCC(=O)NCC(Cc1cccc(F)c1)n1cccc1` (stereo not drawn) was tested, and the “Percent Effect” value was -1.872%. With `N#CCCSc1sc2c(O)cc(O)nc2c1C#N` the “Percent Effect” value was 107.9%. In the case of `COc1cc(NC(=O)CCn2nc(-c3cccs3)oc2=O)cc(OC)c1`, the “Percent Effect” value was 106.6%. `Cc1ncsc1CCC(=O)NC1CCN(c2ncccc2C#N)CC1` was tested, and the “Percent Effect” value was 5.658%. With `CCOc1ccc(C(=O)NCc2ccnc(N3CCN(C)CC3)c2)cn1` the “Percent Effect” value was 4.898%. For `CCc1nc(CN2CCCN(C(=O)c3ccccc3)CC2)cs1`, the “Percent Effect” value was 5.45%. With `Cc1ccc2c(c1)c(CNC(=O)C1CC(=O)N(C3CC3)C1)nn2C` (stereo not drawn) the “Percent Effect” value was 1.98%. In the case of `CCN1CCN(c2ncc(-c3cc(C)no3)c(-c3ccoc3C)n2)CC1`, the “Percent Effect” value was -0.7712%. `CC(C)NC(=O)N1Cc2nccn2CC(COc2cccnc2)C1.O=C(O)C(F)(F)F` (stereo not drawn) was tested, and the “Percent Effect” value was 96.94%. In the case of `O=C(CC1CCc2ccccc21)NC1(C(=O)O)CCCC1` (stereo not drawn), the “Percent Effect” value was 9.016%. In the case of `Cn1c(NCC(=O)N2CCCCC2)c(C#N)c(=O)n(C)c1=O`, the “Percent Effect” value was -4.549%. With `COCCN1CCC2(CCN(c3ncccn3)CC2)C1=O.O=C(O)C(F)(F)F` the “Percent Effect” value was 97.58%. `CC(C#N)CNC(=O)Nc1ccc(-c2cc[nH]n2)cc1` (stereo not drawn) was tested, and the “Percent Effect” value was -10.22%. For `Cc1ccc(CC(=O)N2CCOC(c3ncc(CN(C)C)[nH]3)C2)s1` (stereo not drawn), the “Percent Effect” value was 104.7%. For `Cc1n[nH]cc1CNCC1(c2cccc(F)c2)CCOCC1.Cl`, the “Percent Effect” value was 8.493%. For `CN(CCO)Cc1nnc(C2CCN(C(=O)c3ccccc3)CC2)n1C`, the “Percent Effect” value was 8.451%. With `COc1cc(CN2CCCC[C@]3(C)NC(=O)CC[C@H]23)ccc1F` the “Percent Effect” value was 73.04%. `O=C(O)C(F)(F)F.O=C(c1cnccn1)N1CCOCC2(CCN(C3CCOCC3)C2)C1` (stereo not drawn) was tested, and the “Percent Effect” value was 8.846%. With `O[C@@H]1CN(CC2CC2)CC[C@H]1N1CCN(c2ccccc2F)CC1` the “Percent Effect” value was 4.313%. `CCCN1CCC(c2nc3ccc(-c4cccc(F)c4)cn3n2)CC1.O=C(O)C(F)(F)F` was tested, and the “Percent Effect” value was 109.7%. For `CC(C)[C@H](NS(C)(=O)=O)C(=O)NCc1cc(-c2ccccc2)n[nH]1`, the “Percent Effect” value was 101.1%. In the case of `O=c1c(-c2ccnc(N3CCCC[C@@H]3CO)n2)cnc2sccn12`, the “Percent Effect” value was 125.6%. For `CCCc1cc(=O)[nH]c(SCc2ccccn2)n1`, the “Percent Effect” value was 119.2%. `CCC(=O)NCC(=O)NCC1(c2c(F)cccc2F)CCCC1` was tested, and the “Percent Effect” value was -0.7519%. In the case of `CN(Cc1cc(Cl)cc2cccnc12)CC1CCN(CCO)CC1`, the “Percent Effect” value was -4.482%. For `COc1cccc(/C=C/CCN2CCN(S(C)(=O)=O)CC2)c1`, the “Percent Effect” value was -6.634%. With `COc1cc(NCc2ncc[nH]2)ccc1Br` the “Percent Effect” value was 2.622%. For `Cc1ccc(S(=O)(=O)NC(C)(C)CN)c(F)c1.Cl`, the “Percent Effect” value was -7.288%. With `COCCNC(=O)[C@@H]1CN(c2ncccn2)C[C@H]2OCC[C@H]21` the “Percent Effect” value was -43.81%. `CC(NCc1ccc(C(N)=O)cc1)c1ccc(Cl)c(Cl)c1.Cl` (stereo not drawn) was tested, and the “Percent Effect” value was -6.625%. `CCn1nc2c(cc1=O)CN(Cc1cc(C)on1)CC2` was tested, and the “Percent Effect” value was 0.747%. In the case of `CC(C)=CCN1CCN(C(=O)c2snnc2C)[C@H]2CS(=O)(=O)C[C@H]21`, the “Percent Effect” value was -1.087%. `CNC(=O)N1CCOC(C)(c2cnn(C)c2)C1` (stereo not drawn) was tested, and the “Percent Effect” value was -1.831%. For `Cc1ncc(CNC(=O)Cc2ccsc2)c(C2CCCN2C)n1` (stereo not drawn), the “Percent Effect” value was 124.7%. For `COc1cc(S(=O)(=O)N2CCc3ccc(F)cc32)cc(C(=O)O)c1OC`, the “Percent Effect” value was -3.468%. `O=C(O)[C@@H]1CN(Cc2ccc3nsnc3c2)C[C@H]1c1ccncc1` was tested, and the “Percent Effect” value was 20.11%. `CC(C)(C)c1n[nH]cc1CNC1CCC(O)CC1` (stereo not drawn) was tested, and the “Percent Effect” value was 81.49%. With `Cc1ccccc1CN1CCC2(CC1)CN(S(=O)(=O)c1ccccc1)C2.O=C(O)C(F)(F)F` the “Percent Effect” value was -17.23%. With `OCC1CCCN1c1cc(N2CCc3ccccc3C2)ncn1` (stereo not drawn) the “Percent Effect” value was -8.701%. In the case of `COCCN1CCCC(c2nc3c([nH]2)CC(C)(C)CNC3=O)C1` (stereo not drawn), the “Percent Effect” value was -7.15%. `COc1cc(N2CC[C@@H]3O[C@@H](c4ccnc(C)n4)C[C@H]3C2)ncn1` was tested, and the “Percent Effect” value was -12.7%. With `Cc1ccc2nc(CN3CCCCC3C(=O)N3CCOCC3)cn2c1` (stereo not drawn) the “Percent Effect” value was 89.82%. For `O=C(NCC1CCOC1)c1ccc(OCC(F)(F)F)nc1` (stereo not drawn), the “Percent Effect” value was -6.921%. With `CN(C)C(=O)CC1CC2(CCN(c3ncccn3)CC2)c2ccccc21.O=C(O)C(F)(F)F` (stereo not drawn) the “Percent Effect” value was 8.977%. For `COc1cc(N2CCN(Cc3ccsc3)C(CCO)C2)nc(N)n1` (stereo not drawn), the “Percent Effect” value was 10.71%. `O=C(c1cccs1)N1CC(Oc2ccccc2Cl)C1` was tested, and the “Percent Effect” value was 11.34%. With `CCCN(Cc1cccnc1)C(=O)C1CCNC1` (stereo not drawn) the “Percent Effect” value was -6.629%. With `CC(C)CCOCCNC(=O)Nc1ccc(F)c(C(N)=O)c1` the “Percent Effect” value was 86.61%. `Cc1nc(CN2CCC3(C2)CN(Cc2ccco2)C3)cs1` was tested, and the “Percent Effect” value was 129%. For `Cn1cnnc1C1CCCN(C(=O)c2cc(-c3ccccc3)on2)C1` (stereo not drawn), the “Percent Effect” value was 103.3%. With `CCn1nc(C)c(CN2CCC(c3ccc(C(=O)O)cc3)C2)c1C` (stereo not drawn) the “Percent Effect” value was -3.844%. In the case of `O=C1NCCN1CCNCC1(O)CCCN(CCC2CCCCC2)C1=O` (stereo not drawn), the “Percent Effect” value was -3.271%. For `COc1ccc(NC(C)c2ccc(C#N)cc2)cc1N1CCCC1=O` (stereo not drawn), the “Percent Effect” value was 11.24%.
